# Source: the supplement of paper PMC11219838
# A number with no mark means an inactive call.
# Tests used:
# Details in all cases: 60 µM; 5 days; temperature: 20 °C
# Meloidogyne hapla J2 = test: proportion of mobile M. hapla J2 relative to DMSO control (fraction of DMSO control); higher = more viable, less nematicidal, active = 0.7 or less
# Method in brief: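 About 25 M. hapla J2 were added per 96-well well in distilled water, and compound was pinned to 60 µM final (0.6% v/v DMSO). Sealed plates were shaken at 200 rpm for 5 days at 20 °C, then 2 µL 1 M NaOH was added before microscopic mobility scoring. Mobility was divided by the mean of eight DMSO wells on the same plate, and two biological replicates were averaged.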
# [1] = tested on: Caenorhabditis elegans dauer (daf-2(e1370)); test: proportion of mobile C. elegans dauer larvae relative to DMSO control (fraction of DMSO control); higher = more viable, less nematicidal, active = 0.63 or less; extreme values may be limits of the assay
# Method in brief: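 Synchronized C. elegans daf-2(e1370) larvae were held at 25 °C for 48 h on MYOB plates with E. coli OP50 to form dauers, and about 20 dauers were added per 96-well well in liquid NGM. Compound was pinned to 60 µM final (0.6% v/v DMSO), and sealed plates were shaken at 200 rpm for 5 days at 20 °C. The proportion of mobile worms was scored under a dissection microscope relative to DMSO controls and averaged over two biological replicates.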
# Ditylenchus dipsaci = test: proportion of mobile D. dipsaci (mixed stage) relative to DMSO control (fraction of DMSO control); higher = more viable, less nematicidal, active = 0.86 or less; extreme values may be limits of the assay
# Method in brief: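 D. dipsaci were grown on pea plants in Gamborg B-5 agar and extracted through a filter funnel into water, and about 20 worms were added per 96-well well in distilled water. Compound was pinned to 60 µM final (0.6% v/v DMSO), and sealed plates were shaken at 200 rpm for 5 days at 20 °C. After 2 µL 1 M NaOH was added, mobile worms were scored microscopically. Mobility was expressed relative to DMSO controls and averaged over two biological replicates.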
Structure (SMILES),proportion of mobile M. hapla J2 (Meloidogyne hapla J2),proportion of mobile C. elegans dauer larvae [1],proportion of mobile D. dipsaci (Ditylenchus dipsaci)
Brc1ccc(-c2noc(-c3ccc4c(c3)OCO4)n2)cc1,1.03,1,1
N#Cc1ccccc1NC(=O)CSc1nnc(-c2ccccc2)o1,0.955,1,1
O=C(CSc1nnc(-c2ccncc2)o1)Nc1ccc(Cl)cc1Cl,0.57 (active),1,1
CCOc1nc(C)ccc1-c1noc(-c2ccccc2F)n1,0.851,1,1
c1ccc2c(-c3nc(-c4ccncc4)no3)cccc2c1,0.917,1,1
Cc1csc(NC(=O)CSc2nnc(-c3cccc(Cl)c3)o2)n1,1.05,1,1
CCCc1nnc(SCc2nnc(-c3ccccc3)o2)o1,1.03,1,1
Cc1ccc(OCc2nc(-c3ccc(Br)o3)no2)cc1C,1,1,1
Cc1ccccc1OCc1nc(-c2cccc(NC(=O)c3ccco3)c2)no1,1.03,1,1
O=C(Nc1ccccc1-c1nc(-c2cccnc2)no1)c1cc2ccccc2o1,0.919,1,0.9
c1ccc(-c2nnc(SCc3cccnc3)o2)cc1,0.92,1,0.75 (active)
COc1ccc(-c2noc(COc3ccc(Br)cc3)n2)cc1,1,1,1
Cc1cccc(-c2noc(-c3ccccc3Br)n2)c1,0.99,1,1
CCc1ccc(OCc2nc(-c3ccccn3)no2)cc1,0.966,1,1
COc1cccc(-c2noc(COc3cc(C)cc(C)c3)n2)c1,1.02,1,1
Brc1ccccc1-c1nc(-c2ccc3c(c2)OCO3)no1,1.04,1,1
CC(C)CCC(=O)Nc1ccccc1-c1nc(-c2ccncc2)no1,0.977,1,1
O=C(CSc1nnc(-c2cccc(Br)c2)o1)c1ccccc1,1.02,1,0.714 (active)
Cc1ccccc1-c1noc(-c2cccc(Br)c2)n1,1.04,1,1

Structure (SMILES),proportion of mobile M. hapla J2 (Meloidogyne hapla J2),proportion of mobile C. elegans dauer larvae [1],proportion of mobile D. dipsaci (Ditylenchus dipsaci)
Fc1ccccc1-c1nc(-c2ccccc2)no1,0.991,1,1
COc1cccc(-c2noc(COc3ccc(C)cc3C)n2)c1,0.941,1,1
CCOC(=O)c1ccc(OCc2nc(-c3cccs3)no2)cc1,1.1,1,1
Clc1cccc(-c2nc(-c3ccncc3)no2)c1,0.634 (active),1,1
c1ccc(COc2cccc(-c3nc(-c4cccnc4)no3)c2)cc1,0.854,1,1
COc1nc(-c2ccccc2)ccc1-c1noc(C(C)C)n1,0.776,1,1
Cc1ccc(-c2nc(C3CCCCC3)no2)cc1,1.01,1,1
CCCCSc1nnc(-c2ccc(Br)cc2)o1,1,0.5 (active),0.842 (active)
CC1CCN(C(=O)CSc2nnc(-c3cc4ccccc4o3)o2)CC1,0.996,1,1
Cc1cccc(-c2noc(-c3cccc(Br)c3)n2)c1,0.87,1,1
Cn1c(SCc2ccc(Cl)cc2)nnc1-c1ccco1,1.05,1,1
Cc1ccccc1-c1noc(CSc2nc3ccccc3[nH]2)n1,0.918,1,1
COc1cccc(-c2nnc(SCC(=O)Nc3ccccc3)o2)c1,1.03,1,1
CC(Oc1ccccc1)c1nc(-c2ccccn2)no1 (stereo unspecified),0.937,1,1
Cc1cc(NC(=O)CSc2nnc(-c3ccc(Cl)cc3Cl)o2)no1,0.833,1,1
CCN(CC)C(=O)CSc1nnc(-c2cccc(Cl)c2)o1,0.922,1,1
Cc1ccc(-c2nc(-c3cccnc3)no2)c(C)c1,1.1,0.0769 (active),1
Cc1cccc(C)c1NC(=O)CSc1nnc(-c2ccncc2)o1,0.908,1,1
